# Inconclusive results are not listed. Values without a mark were called inactive. Activity calls are given as the source filed them. Calls come from the whole dose curve; as a rule, active = well fitted cell-killing curve with a large enough effect; inconclusive = small, poorly fitted or top-dose-only effect; inactive = flat fitted curve, though single readings scatter.
# Experiment: Cell Viability - LYMP2-016 (AID 984); note: nearly all actives have a fitted effect of over 55% in size; for activity change, negative = cytotoxicity: % is set by controls: 0 for no effect and ±100 for the full control effect
# Conditions: LYMP2-016 lymphoblastoid cell viability, qHTS; series mostly up to 92.2 µM; activity change, negative = cytotoxicity: at the top concentration
# Method in brief: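 Cytotoxicity was scored by luminescent ATP content (CellTiter-Glo) after 24 h compound exposure at 37 C of a human lymphoblastoid line at 2500 cells/well. Concentration-response data were fitted to the Hill equation for AC50.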
# Potency is the fitted concentration of half-maximal effect.
Compound,"activity change, negative = cytotoxicity",Potency
O=C(O)C(Br)Br,-21%,–
Oc1c(Cl)c(Cl)cc(Cl)c1Cl,-8.87%,–
Nc1ccc(Cc2ccc(N)c(Cl)c2)cc1Cl,-2.92%,–
Brc1ccc(Oc2ccc(Br)cc2Br)c(Br)c1,-8.84%,–
O=[N+]([O-])c1c(Cl)c(Cl)c(Cl)c(Cl)c1Cl,-2.36%,–
CN1CSC(=S)N(C)C1,–,39.8 µM (active)
ClCC(Cl)Cl,2.94%,–
C=CC(=O)OCCO,-43.5%,–
CC(C)Br,1.89%,–
O=[N+]([O-])c1ccc(O)c([N+](=O)[O-])c1,-5.89%,–
CC(C)[N+](=O)[O-],2.06%,–
CCCC[N+](=O)[O-],-5.6%,–
Cc1cc(-c2cc(C)c(N)c(C)c2)cc(C)c1N,-4.72%,–
Nc1cc(Cl)ccc1O,-7.56%,–
CCN(N=O)C(N)=O,-5.81%,–
N#CC(Cl)(Cl)Cl,0.481%,–
CCCCC(CC)COC(=O)c1ccc(C(=O)OCC(CC)CCCC)c(C(=O)OCC(CC)CCCC)c1 (centres undefined),-5.19%,–
O=C(O)C(Br)CBr (centres undefined),-15.1%,–

Compound,"activity change, negative = cytotoxicity",Potency
Nc1c(Br)cc([N+](=O)[O-])cc1[N+](=O)[O-],-14.1%,–
O=[N+]([O-])c1ccccc1CCl,-15.2%,–
N#CC(Br)Br,-31.9%,–
O=C(O)C(Cl)Br (centres undefined),-3.61%,–
COP(=S)(OC)SCn1nnc2ccccc2c1=O,-14.5%,–
Nc1ccc([N+](=O)[O-])cc1N,-7.96%,–
O=C(O)c1cccc(Cl)c1,1.62%,–
Cc1cc(N=Nc2ccccc2C)ccc1N,-6.56%,–
OCCCCO,-4.86%,–
O=[N+]([O-])c1cc(Cl)c(Cl)c(Cl)c1,-5.87%,–
CC(C)(COCC1CO1)COCC1CO1 (centres undefined),-10.4%,–
COc1ccccc1N,-1.07%,–
CC(C)(C)OOC(=O)c1ccccc1,-10.1%,–
c1ccc(N=NNc2ccccc2)cc1,-13.4%,–
COC(C)(C)C,-3.03%,–
C(CCOCC1CO1)COCC1CO1 (centres undefined),-19.3%,–
CN(C)c1ccc(N)cc1,–,79.4 µM (active)

# Experiment: Cell Viability - LYMP2-018 (AID 985);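 note: compound exposure lasted 24 hr at 37 °C; nearly all actives have a fitted effect of over 50% in size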;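 for activity change, negative = cytotoxicity: plate controls were DMSO only for no effect and tetraoctylammonium bromide at 92 µM for full effect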
# Conditions: LYMP2-018 lymphoblastoid cells, viability (qHTS); series mostly up to 92.2 µM; activity change, negative = cytotoxicity: at the top concentration
# Method in brief: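 Human lymphoblastoid LYMP2-018 cells, 2500/well, settled 5 hr at 37 C then exposed to compound 24 hr at 37 C; intracellular ATP measured by CellTiter-Glo luminescence. AC50 from Hill-equation concentration-response fits.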
Compound,"activity change, negative = cytotoxicity",Potency
O=C(O)C(Br)Br,-29%,–
Cc1ccc(OP(=O)(Oc2ccc(C)cc2)Oc2ccc(C)cc2)cc1,-19.6%,–
Oc1c(Cl)c(Cl)cc(Cl)c1Cl,0.145%,–
Nc1ccc(Cc2ccc(N)c(Cl)c2)cc1Cl,-2.49%,–
Brc1ccc(Oc2ccc(Br)cc2Br)c(Br)c1,-6.88%,–
O=[N+]([O-])c1c(Cl)c(Cl)c(Cl)c(Cl)c1Cl,-7.12%,–
CC(C)Br,1.19%,–
O=[N+]([O-])c1ccc(O)c([N+](=O)[O-])c1,-7.43%,–
Cc1cc(-c2cc(C)c(N)c(C)c2)cc(C)c1N,-5.08%,–
Nc1cc(Cl)ccc1O,-18.6%,–
CCN(N=O)C(N)=O,-3.37%,–
N#CC(Cl)(Cl)Cl,-18%,–
O=C(O)C(Br)CBr (centres undefined),-11.6%,–
Nc1c(Br)cc([N+](=O)[O-])cc1[N+](=O)[O-],-29.7%,–
Cc1cc(C)cc(OP(=O)(Oc2cc(C)cc(C)c2)Oc2cc(C)cc(C)c2)c1,-6.25%,–
O=C(O)C(Cl)Br (centres undefined),-15.5%,–
COP(=S)(OC)SCn1nnc2ccccc2c1=O,-7.1%,–
Nc1ccc([N+](=O)[O-])cc1N,-1.55%,–
O=C(O)c1cccc(Cl)c1,-1.57%,–
Cc1cc(N=Nc2ccccc2C)ccc1N,-21.1%,–
OCCCCO,-3.22%,–
O=[N+]([O-])c1cc(Cl)c(Cl)c(Cl)c1,-8.33%,–
CC(C)(COCC1CO1)COCC1CO1 (centres undefined),-27%,–
Cc1ccc2c(c1N)C(=O)c1ccccc1C2=O,-9.86%,–
COc1ccccc1N,-0.295%,–
CC(C)(C)OOC(=O)c1ccccc1,-6.57%,–
c1ccc(N=NNc2ccccc2)cc1,-19.3%,–
COC(C)(C)C,-5.95%,–
CN(C)c1ccc(N)cc1,–,63.1 µM (active)

# Experiment: Cell Viability - LYMP2-020 (AID 986); note: nearly all actives have a fitted effect of over 55% in size;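 for activity change, negative = viability loss: plate controls were DMSO only for no effect and tetraoctylammonium bromide at 92 µM for full effect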
# Conditions: series mostly up to 92.2 µM; activity change, negative = viability loss: at the top concentration
# Method in brief: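 Human lymphoblastoid LYMP2-020 cells (2500/well) preincubated 5 h at 37 C, then treated 24 h at 37 C. Viability measured as intracellular ATP by CellTiter-Glo luminescence after 30 min at room temperature; AC50 from Hill fits.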
Compound,"activity change, negative = viability loss",Potency
O=C(O)C(Br)Br,-9.66%,–
Cc1ccc(OP(=O)(Oc2ccc(C)cc2)Oc2ccc(C)cc2)cc1,-15.2%,–
Oc1c(Cl)c(Cl)cc(Cl)c1Cl,-7.68%,–
Nc1ccc(Cc2ccc(N)c(Cl)c2)cc1Cl,-13.3%,–
Brc1ccc(Oc2ccc(Br)cc2Br)c(Br)c1,6.17%,–
O=[N+]([O-])c1c(Cl)c(Cl)c(Cl)c(Cl)c1Cl,-5.63%,–
CN1CSC(=S)N(C)C1,–,39.8 µM (active)
ClCC(Cl)Cl,-12%,–
CC(C)Br,2.02%,–
O=[N+]([O-])c1ccc(O)c([N+](=O)[O-])c1,-8.84%,–
CC(C)[N+](=O)[O-],3.23%,–
CCCC[N+](=O)[O-],-10.4%,–
Cc1cc(-c2cc(C)c(N)c(C)c2)cc(C)c1N,-6.18%,–
Nc1cc(Cl)ccc1O,-23.6%,–
CCN(N=O)C(N)=O,-8.4%,–
N#CC(Cl)(Cl)Cl,-7.96%,–
CCCCC(CC)COC(=O)c1ccc(C(=O)OCC(CC)CCCC)c(C(=O)OCC(CC)CCCC)c1 (centres undefined),-20%,–
O=C(O)C(Br)CBr (centres undefined),-17.3%,–

Compound,"activity change, negative = viability loss",Potency
Nc1c(Br)cc([N+](=O)[O-])cc1[N+](=O)[O-],-25.2%,–
Cc1cc(C)cc(OP(=O)(Oc2cc(C)cc(C)c2)Oc2cc(C)cc(C)c2)c1,-10.2%,–
O=C(O)C(Cl)Br (centres undefined),-0.228%,–
COP(=S)(OC)SCn1nnc2ccccc2c1=O,-6.44%,–
Nc1ccc([N+](=O)[O-])cc1N,-13.2%,–
O=C(O)c1cccc(Cl)c1,1.6%,–
Cc1cc(N=Nc2ccccc2C)ccc1N,-22.1%,–
OCCCCO,1.86%,–
O=[N+]([O-])c1cc(Cl)c(Cl)c(Cl)c1,-12.7%,–
CC(C)(COCC1CO1)COCC1CO1 (centres undefined),-13.7%,–
Cc1ccc2c(c1N)C(=O)c1ccccc1C2=O,-12.5%,–
COc1ccccc1N,-1.38%,–
CC(C)(C)OOC(=O)c1ccccc1,0.0709%,–
c1ccc(N=NNc2ccccc2)cc1,-5.45%,–
COC(C)(C)C,-3.04%,–
C(CCOCC1CO1)COCC1CO1 (centres undefined),-12.6%,–
O=[N+]([O-])/C=C/c1ccccc1,–,50.1 µM (active)
